# According to PubChem BioAssay (EPA / NIEHS):
# The source made the active and inactive calls. How the source made its calls: active means hit-call score of the fitted dose curve at least 0.9, where 1 is the maximum; inactive means score below 0.9.
# Experiment: ATG_AP_2_CIS: Attagene CIS-FACTORIAL HepG2 Assay for human Activator Protein 2 (AP-2) (AID 2282932)
# Conditions: HepG2 AP-2 cis-reporter, Attagene transcription factor profiling; actives raise or lower the signal
# Experimental: ATG_CIS is a cell-based, multiplexed-readout assay that uses HepG2, a human liver cell line, with measurements taken at 24 hours after chemical dosing in a 24-well plate.ATG_AP_2_CIS is one of 52 assay component(s) measured or calculated from the ATG_CIS assay. It is designed to make measurements of mRNA induction, a form of inducible reporter, as detected with fluorescence intensity signals by Reverse transcription polymerase chain reaction (RT-PCR) and Capillary electrophoresis technology.Data from the assay component ATG_AP_2_CIS was analyzed into 1 assay endpoint. This assay endpoint, ATG_AP_2_CIS, was analyzed with bidirectional fitting relative to DMSO as the negative control and baseline of activity. Using a type of inducible reporter, measures of mRNA for gain or loss-of-signal activity can be used to understand the reporter gene at the transcription factor-level as they relate to the gene TFAP2A and TFAP2B and TFAP2D. Furthermore, this assay endpoint can be referred to as a primary readout, because this assay has produced multiple assay endpoints where this one serves a reporter gene function. To generalize the intended target to other relatable targets, this assay endpoint is annotated to the dna binding intended target family, where the subfamily is basic helix-turn-helix leucine zipper.
# Human liver HepG2 cells are transiently transfected with multiple reporter transcription units (MRTUs) in 6-well plates using FuGene 6 reagent (Roche; 3 ml FuGene/1 mg DNA). The MRTU constructs are regulated by a cis-regulating element (promoter). […] A major difference between the CIS and TRANS system is that in CIS activities of endogenous TFs are measured, whereas the TRANS assay evaluates changes in activities of exogenous, chimeric NR-Gal4 proteins. […] At the end of 24 hour incubation, total RNA was isolated using TriZol reagent (Invitrogen). The isolated RNA is then reverse-transcribed using oligo(dT) primer and Mo-MLV reverse transcriptase (Invitrogen) with DNAse I (Ambion) treatment for 30 min. The one-tenth of the produced cDNA was amplified by PCR using Taq DNA polymerase (Invitrogen) and two reporter sequence-specific primers. The PCR products were fluorescently labeled by primer extension with 6-arboxyfluorescein (6-FAM) 5'-labeled reporter sequence-specific primer (2 min at 95 C, 20 s at 68 C and 10 min at 72 C) and these products were digested with 5U of HpaI (New England Biolabs) for 2h at 37 C. The fragments were purified using Qiaquick PCR columns (Qiagen), analyzed on an ABI 3130xL genetic analyzer (Applied Biosystems) with peak positions identified by using a set of X-rhodamine (ROX)-labeled MapMarker1000 molecular weight standards (BioVentures). The raw capillary electrophoresis data was processed using Attagraph software (Attagene).
SMILES,outcome,AC50
Nc1c(Oc2ccccc2)cc(O)c2c1C(=O)c1ccccc1C2=O,inactive,–
CCOP(=S)(OCC)SCS(=O)(=O)C(C)(C)C,inactive,–
C=CC(=O)NC(C)(C)CC(C)=O,inactive,–
O=C(NC(=O)c1c(F)cccc1F)Nc1cc(Cl)c(OC(F)(F)C(F)C(F)(F)F)cc1Cl (stereo not given),inactive,–
CC1(C)[C@H](/C=C2\CCSC2=O)[C@@H]1C(=O)OCc1coc(Cc2ccccc2)c1,inactive,–
C[C@H]1C(=O)O[C@@H]2CCN3CC=C(COC(=O)[C@](C)(O)[C@]1(C)O)[C@H]23,inactive,–
Cc1ccccc1OP(=O)(Oc1ccccc1)Oc1ccccc1,inactive,–
Cc1cc(C)cc(C)c1,inactive,–
COP(=S)(OC)Oc1cc(Cl)c(I)cc1Cl,–,22.5 µM (active)
CCCSP(=S)(OCC)Oc1ccc(SC)cc1 (stereo not given),inactive,–
OC(Cc1ccccc1Cl)(Cn1[nH]cnc1=S)C1(Cl)CC1 (stereo not given),inactive,–
FC(F)OCC(F)(F)C(F)(F)F,inactive,–
C=CCCl,inactive,–
CC(C)C(C)(N)C#N (stereo not given),inactive,–
NC(=O)CCl,inactive,–
CCOP(=S)(OCC)Oc1ccc(Cl)cc1Cl,inactive,–
OC[C@@H](O)[C@H]1O[C@@H]2O[C@H](C(Cl)(Cl)Cl)O[C@@H]2[C@H]1O,inactive,–
O=S(=O)(c1ccc(Cl)cc1)c1cc(Cl)c(Cl)cc1Cl,inactive,–
O=CCCl,inactive,–
Clc1cccc(Cl)c1Cl,inactive,–

SMILES,outcome,AC50
Cc1ccccc1OP(=O)(Oc1ccccc1C)Oc1ccccc1C,inactive,–
CCCSP(=S)(OCC)Oc1ccc(Cl)cc1Cl (stereo not given),inactive,–
CCCCCCCCBr,inactive,–
C#CCO,inactive,–
CCOC(=O)Cc1ccccc1,inactive,–
CCCCOP(=O)(CCCC)OCCCC,inactive,–
CCN(CCO)CCO,inactive,–
CCCCCCCCCCCCc1cccc(S(=O)(=O)O)c1,inactive,–
CCCCN(CCCC)C(=S)[S-].CCCCN(CCCC)C(=S)[S-].[Ni+2],inactive,–
O=NN1CCOCC1,inactive,–
CN(C)CCN(C)C,inactive,–
Cl[C@H]1OCCO[C@@H]1Cl,inactive,–
CC(C)CP(=S)(S)CC(C)C,inactive,–
c1ccc(-c2cccc(-c3ccccc3)c2)cc1,inactive,–
CC(C)(C1CCC(O)CC1)C1CCC(O)CC1 (stereo not given),inactive,–
CS(=O)(=O)c1ccc(C(=O)C2C(=O)CCCC2=O)c(Cl)c1COCC(F)(F)F,inactive,–
Oc1c(Br)cc(Br)cc1Br,inactive,–
O=[N+]([O-])c1ccccc1O,inactive,–
CCOC(=O)CCN(SN(C)C(=O)Oc1cccc2c1OC(C)(C)C2)C(C)C,inactive,–
CC(=O)CN(CC(C)=O)N=O,inactive,–
